± gives the standard deviation of the averaged measurements.
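Note: viability of the cells left after supernatant collection, read with Deep Blue dye added for 4 h, as absorbance at 570 nm minus 600 nm.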

In this assay the test system is MDA-MB-231. Kind of assay: cell viability relative to vehicle unstimulated control (fraction); higher = more viable cells. The note with it: pre-treatment time: 18 h then 24 h IFNg/TNF.
Take `CC(C)=CCC[C@](C)(O)[C@H]1CC[C@]2(C)[C@@H]1[C@H](O)C[C@@H]1[C@@]3(C)CC[C@H](O)C(C)(C)[C@@H]3[C@@H](O[C@@H]3O[C@H](CO)[C@@H](O)[C@H](O)[C@H]3O[C@@H]3OC[C@@H](O)[C@H](O)[C@H]3O)C[C@]12C` [Notoginsenoside R2] (compound dose: 10 uM): the cell viability turned out to be 1.04 ± 0.031. Turning to `CC(=O)O[C@H]1C(=O)[C@@]2(C)[C@H]([C@H](OC(=O)c3ccccc3)[C@]3(O)C[C@H](OC(=O)[C@H](O)[C@@H](NC(=O)c4ccccc4)c4ccccc4)C(C)=C1C3(C)C)[C@]1(OC(C)=O)CO[C@@H]1C[C@@H]2O` [7-epi-Taxol] (compound dose: 10 uM), the cell viability turned out to be 0.791 ± 0.032. For the molecule `CC(CCC(OC1OC(CO)C(O)C(O)C1OC1OC(CO)C(O)C(O)C1O)C(C)(C)O)C1CCC2(C)C3CC=C4C(CCC(OC5OC(COC6OC(CO)C(O)C(O)C6O)C(O)C(O)C5O)C4(C)C)C3(C)C(O)CC12C` (stereo unspecified) [Mogroside IV] (compound dose: 10 uM), the cell viability came out at 0.996 ± 0.11.

As to `C=C1CC[C@@H]2[C@](C)(CO[C@@H]3O[C@H](CO)[C@@H](O)[C@H](O)[C@H]3O)CCC[C@@]2(C)[C@@H]1CCC1=CCOC1=O` [Neoandrographolide] (compound dose: 10 uM), the cell viability is 0.953 ± 0.034. The value for `CC1(C)CC[C@]2(C(=O)O)CC[C@]3(C)C(=CC[C@@H]4[C@@]5(C)CC[C@H](O[C@@H]6O[C@H](C(=O)O)[C@@H](O)[C@H](O)[C@H]6O[C@@H]6O[C@H](CO)[C@@H](O)[C@H](O)[C@H]6O)C(C)(C)[C@@H]5CC[C@]43C)[C@@H]2C1` [Zingibroside R1] (compound dose: 10 uM) was 1.19 ± 0.15; that for `O=C(O)c1cncc(C(=O)O)c1` [3-5-pyridinedicarboxylic acid] (compound dose: 10 uM) was 1.04 ± 0.044; that for `C/C1=C\CC[C@]23O[C@H]2[C@@H](OC3=O)c2c(C)coc2C1` [Linderane] (compound dose: 10 uM) was 0.985 ± 0.032. The value for `CC12CCC(CC1=O)C2(C)C` (stereo unspecified) [Camphor] (compound dose: 10 uM) was 0.977 ± 0.016; that for `CC(C)=CCC[C@@H](C)CC=O` [(R)-(+)-Citronellal] (compound dose: 10 uM) was 1.07 ± 0.035. To `CC1(C)CC[C@]2(CO)CC[C@]3(C)C(=CC[C@@H]4[C@@]5(C)CC[C@H](O)C(C)(C)[C@@H]5CC[C@]43C)[C@@H]2C1` [Erythrodiol] (compound dose: 10 uM) belongs 1.08 ± 0.031. As for `O=c1ccoc2cc(O)cc(O)c12` [5.7-dihydroxychromone] (compound dose: 10 uM), the cell viability amounted to 0.9229 ± 0.0012. The value for `C[C@@H]1O[C@@H](O[C@H]2[C@H](O[C@H]3CC[C@@]4(C)[C@@H](CC[C@]5(C)[C@@H]4CC=C4[C@@H]6CC(C)(C)CC[C@]6(C(=O)O[C@@H]6O[C@H](CO[C@@H]7O[C@H](CO)[C@@H](O[C@@H]8O[C@@H](C)[C@H](O)[C@@H](O)[C@H]8O)[C@H](O)[C@H]7O)[C@@H](O)[C@H](O)[C@H]6O)CC[C@]45C)[C@]3(C)CO)OC[C@H](O)[C@@H]2O)[C@H](O)[C@H](O)[C@H]1O` [Hederacoside C] (compound dose: 10 uM) was 1.05 ± 0.024; that for `COC(=O)[C@]1(C)CC[C@]2(C(=O)O[C@@H]3O[C@H](CO)[C@@H](O)[C@H](O)[C@H]3O)CC[C@]3(C)C(=CC[C@@H]4[C@@]5(C)C[C@H](O)[C@H](O[C@@H]6OC[C@@H](O[C@@H]7O[C@H](CO)[C@@H](O)[C@H](O)[C@H]7O)[C@H](O)[C@H]6O)[C@@](C)(CO)C5CC[C@]43C)[C@H]2C1` (stereo partly specified) [Esculentoside H] (compound dose: 10 uM) was 0.984 ± 0.043. The value for `C[C@@H]1CC[C@]2(C)CC[C@]3(C)C(=CC(=O)C4[C@@]5(C)CC[C@@H](O)[C@](C)(C(=O)O)C5CC[C@]43C)C2[C@H]1C` (stereo partly drawn) [11-Keto-beta-boswellic acid] (compound dose: 10 uM) was 0.949 ± 0.013; that for `CC(C)(O)[C@H]1CC[C@@](C)([C@H]2[C@@H](O)C[C@@]3(C)[C@@H]4C[C@H](O)[C@H]5C(C)(C)[C@@H](O)CC[C@@]56C[C@@]46CC[C@]23C)O1` [Cyclogalegenin] (compound dose: 10 uM) was 0.999 ± 0.043.

As to `CC(C)=CCC[C@@H](C)CC=O` [Citronellal] (compound dose: 10 uM), the cell viability came out at 1.067 ± 0.0084.

The values above are taken from the supplement of paper PMC13094657.
